Measurements taken from PubChem BioAssay (NCATS).
“And” between values parts separate entries of the source, which are not always exact repeats. Identical values can stand only once. Results filed as inconclusive are left out. Values without a mark were called inactive. The source made the active and inactive calls. The call rests on the fitted dose curve; in most records, active means well fitted cell-killing curve with a large enough effect; inconclusive means small, poorly fitted or top-dose-only effect, or effect the other way; inactive means no such curve, though single readings can be large or run the other way.

assay: Viability qHTS for spleen associated tyrosine kinase inhibitor (SYKi) drug resistant MV4-11 cells (AID 1963824); conditions: SYKi-resistant MV4-11 viability, CellTiter-Glo, 72 h; series mostly up to 45 µM; viability, % of control: at the top concentration; further: nearly all actives have a fitted effect of over 35% in size
Excerpt: Department of Medicine, Hematology/Oncology
University Hospital Frankfurt, Germany.
Trials have shown promising clinical activity of the selective SYK inhibitor entospletinib in patients with high expressing HOXA9/MEIS1 acute leukemias. As the development of resistance mechanisms is a common problem in the use of targeted drugs, we performed a chemical library screen to identify drug sensitivities in SYK inhibitor resistant AML cells. […] Glucocorticoids are potent immunosuppressants which work in part by inhibiting the transcription of cytokine genes.
Described herein is a viability screen to look for activity in the SYK inhibitor drug resistant cell line against four NCATS compound libraries (MIPE 5.0, NPC, NPACT, and Kinase) totaling 11372 compounds. Active hits were reacquired for confirmation and further secondary assay testing.
SEQUENCE No. (e.g., 1, 2, 3, etc.); […] (e.g., Cells, Incubation, Reagent, etc.); VALUE; DESCRIPTION.
1; Media; 2uL; white, solid-bottom Corning assay plate.
2; Compounds; 23nL; Echo acoustic dispenser.
3; Cell; 5uL; 500 cells per well.
4: Incubation; 72hr; 37 C, 5% CO2, 95% humidity.
5; Reagent; 3uL; CellTiter-Glo reagent (Promega).
6; Incubation; 10min; room temperature.
7; Detection; Luminescence; ViewLux plate reader (PerkinElmer).
NOTES (numbers refer to Sequence numbers above
1. Quantitative high-throughput screening (qHTS) of small molecule compounds was conducted on drug resistant SYKi MV4-11 cell line.
2. Twenty-three nanoliter of small molecule compounds were added to each assay plates using the Echo acoustic dispenser (Beckman Coulter).
3. Cells were seeded into the assay plates at a final density of 500 cells in 5uL of media per well using the Multidrop Combi dispenser.
4. Plates were covered with stainless steel gasketed lids and incubated for 72 hours at standard cell culture conditions.
5. Viability was assessed by adding 3uL of CellTiter-Glo detection reagent (Promega).
6. Plates were covered with gasket lids and incubated for 10 minutes at room temperature.
7. Luminescence was measured on a ViewLux plate reader (PerkinElmer).
Potency means the concentration at half of the fitted maximal effect.

Structure (SMILES)	viability, % of control	Potency
COC(=O)C[C@@H]1C(C(=O)O)=CO[C@@H](O[C@@H]2O[C@H](CO)[C@@H](O)[C@H](O)[C@H]2O)/C1=C\COC(=O)/C=C\c1ccccc1	60.6% [at 17.3 µM]	–
COc1cc(OC)cc(N2CCN(C(=O)Nc3nc4cc(F)ccc4nc3OC)CC2)c1	–	1.05 µM (active)
C=CC(=O)N[C@H]1CN(c2nc(Nc3cn(C)nc3OC)c3ncn(C)c3n2)C[C@@H]1F	–	18.6 µM (active)
CN1CCCN(C(=O)c2cccc(-c3ccc(/C=C4\C(=O)Nc5ccc(Cl)cc54)o3)c2)CC1	–	0.461 µM (active)
Clc1ccccc1-c1nc(-c2ccncc2)no1	–	11.9 µM (active)
COc1cc(F)ccc1-c1ncnc(Nc2cccc(CS(C)(=N)=O)c2)n1 (stereo not given)	–	1.16 µM (active)
Cc1cccc(C)c1NC(=O)CN1CCN(CCCC(c2ccc(F)cc2)c2ccc(F)cc2)CC1	–	8.41 µM (active)
CCOc1ncc(F)c(=O)[nH]1	69.1%	–
CC(C)=CCC[C@](C)(O[C@@H]1O[C@H](CO[C@@H]2O[C@H](CO)[C@@H](O)[C@H](O)[C@H]2O)[C@@H](O)[C@H](O)[C@H]1O)C1CC[C@]2(C)[C@@H]1[C@H](O)CC1[C@@]3(C)CC[C@H](O[C@@H]4O[C@H](CO)[C@@H](O)[C@H](O)[C@H]4O[C@@H]4O[C@H](CO)[C@@H](O)[C@H](O)[C@H]4O)C(C)(C)[C@@H]3CC[C@]12C (stereo not given in full)	69.6% [at 9.25 µM]	–
CCCS(=O)(=O)Nc1ccc(F)c(C(=O)c2c[nH]c3ncc(Cl)cc23)c1F	–	11.8 µM (active)
COc1cc(-c2ncn(/C=C\C(=O)OC(C)C)n2)cc(C(F)(F)F)c1	–	0.164 µM (active)
CC(=O)NCCCS(=O)(=O)O	87.2% [at 17.3 µM]	–
CCOc1cc(C(=O)N2CCC(N3CCN(C)CC3)CC2)ccc1Nc1ncc2c(n1)N(C1CCCC1)c1ccccc1C(=O)N2C	–	651 nM (active) and 934 nM (active)
Cn1cc(CCn2cnc(-c3cnn(C)c3)c2-c2ccc(C#N)cc2)cn1	102%	–
O=C(Nc1nc2cc(C(F)(F)F)cc(NC3CC3)n2n1)c1cccnc1	–	2.59 µM (active)
O=C(O)c1cn(-c2ccc(F)cc2)c2cc(N3CCNCC3)c(F)cc2c1=O	83.6% [at 17.3 µM]	–
CCC(C)(NC(=O)C(CCC(N)=O)NC(=O)C1CC(O)CN1C(=O)C(C)(C)NC(=O)C(C)(C)NC(=O)C(CC(C)C)NC(=O)CNC(=O)C(NC(=O)C(C)(C)NC(=O)C(C)(C)NC(=O)C(C)(C)NC(=O)C(Cc1ccccc1)NC(C)=O)C(C)C)C(=O)N1CC(O)CC1C(=O)NC(C)(C)C(=O)NC(CO)Cc1ccccc1 (stereo not given)	–	0.616 µM (active)
Nc1ncnc2c1C(=O)N(c1ccc(C3CCC(CC(=O)O)CC3)cc1)CCO2 (stereo not given)	–	inactive
O=C1CCCc2c(O)cccc21	81.4%	–
N#Cc1ccc2ncnc(NCCc3ccccc3)c2c1	–	4.11 µM (active)

Structure (SMILES)	viability, % of control	Potency
N=C(N)c1ccc(OCCCCCOc2ccc(C(=N)N)cc2)cc1	–	4.22 µM (active) and 1.66 µM (active)
CNS(=O)(=O)Nc1nccc(Cc2c(C)c3ccc(Oc4ncccn4)cc3oc2=O)c1F	–	0.59 µM (active)
CC1=C2CC3C(CCC3(C)O)C(C)(O)CC2OC1=O (stereo not given)	97.7%	–
NC(=O)c1ccc(-c2nc(-c3ccc4c(c3)OCO4)c(-c3ccccn3)[nH]2)cc1	–	11.6 µM (active)
CCCN(CCC)C(=O)C1=Cc2ccc(-c3ccc(C(=O)N4CCCC4)cc3)cc2N=C(N)C1	–	4.17 µM (active)
Cc1nccn1CC1CCc2c(c3ccccc3n2C)C1=O (stereo not given)	–	inactive
CC(CN1c2ccccc2Sc2ccccc21)N(C)C (stereo not given)	7.13%	–
CCNC(=O)[C@@H]1CCCN1C(=O)[C@H](CCCN=C(N)N)NC(=O)[C@H](CC(C)C)NC(=O)[C@@H](CC(C)C)NC(=O)[C@H](Cc1ccc(O)cc1)NC(=O)[C@H](CO)NC(=O)[C@H](Cc1c[nH]c2ccccc12)NC(=O)[C@H](Cc1cnc[nH]1)NC(=O)[C@@H]1CCC(=O)N1	–	7.09 µM (active)
COc1cc(/C=C/C(=O)OC[C@H]2O[C@H](O[C@]3(CO)O[C@H](CO)[C@@H](O)[C@@H]3O)[C@H](O)[C@@H](O)[C@@H]2O)cc(OC)c1O	103% [at 17.3 µM]	–
CCc1cc(-c2n[nH]c(C)c2-c2ccc3c(c2)OCCO3)c(O)cc1O	–	4.17 µM (active)
c1ccc(-c2ccc(CNc3nc(-c4ccccn4)nnc3-c3ccccc3)cc2)cc1	–	1.03 µM (active)
CCC(NC(=O)CC(NC(=O)C(CO)NC(=O)C(CC)NC(=O)c1ccc[nH]1)c1ccccc1)C(=O)O (stereo not given)	87.1% [at 17.3 µM]	–
CNC(C)C(=O)NC(C(=O)N1CCCC1C(=O)Nc1cccc2ncccc12)C(C)C (stereo not given)	–	11.6 µM (active)
Cc1cc(O[C@@H](CCC(F)(F)F)c2ccc(C(=O)NCCC(=O)O)cc2)cc(C)c1-c1ccc(C(C)(C)C)cc1	–	9.34 µM (active)
CC(=O)O[C@@H]1[C@@H](O)[C@H](O[C@H]2CC[C@]34C[C@]35CC[C@]3(C)[C@@H]([C@@]6(C)CC[C@@H](C(C)(C)O)O6)[C@@H](O)C[C@@]3(C)[C@@H]5C[C@H](O[C@@H]3O[C@H](CO)[C@@H](O)[C@H](O)[C@H]3O)[C@H]4C2(C)C)OC[C@H]1O	78.1%	–
CN(C)Cc1ccc(-c2cnn3c(-c4cccc(NC(=O)c5cccc(C(F)(F)F)c5)c4)ccnc23)cc1	–	3.66 µM (active)
C=CC(C)(O)CC/C=C(\C)C(=O)OC1CC2(C(=O)O)CCC3(C)C(=CCC4C5(C)CCC(OC6OC(COC7OCC(O)C(O)C7O)C(O)C(OC7OCC(O)C(O)C7O)C6OC6OC(CO)C(O)C(O)C6OC6OCC(O)C(O)C6O)C(C)(C)C5CCC43C)C2CC1(C)C (stereo not given)	68% [at 9.25 µM]	–
C=CC(=O)Nc1cccc(Nc2nc(Nc3ccc(Oc4ccnc(C(=O)NC)c4)cc3)ncc2F)c1	–	5.8 µM (active) and 4.17 µM (active)
CN1CC[C@H](c2c(O)cc(O)c3c(=O)cc(-c4ccccc4Cl)oc23)[C@H](O)C1	–	0.299 µM (active)
Cc1ccc(CN2CCNCC2)cc1NC(=O)CNc1ccc(F)c(F)c1	78%	–
